Inconclusive results are not listed. The source made the active and inactive calls. Unless noted, calls follow the shape of the dose curve; as a rule, active = well fitted curve in the direction sought with a large enough effect; inconclusive = small, poorly fitted or top-dose-only effect, or another doubt; inactive = no such curve, though single readings can be large; an effect the other way counts as inactive or inconclusive.
Assays:
[1] = AP1 Signaling Pathway (AID 357; active = well fitted curve in either direction with a large enough effect, not every such curve was filed as active;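 also: ME-180 reporter cells stimulated with EGF at its EC50 level; % is scaled to controls: 0 for no effect and ±100 for the full control effect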); settings: ME-180 AP-1-bla reporter, EGF-induced, beta-lactamase ratio, 5 h; at 17.2 µM (top of the series)
Method in brief: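 A ratiometric CCF4 readout (405 nm excitation; 460 and 530 nm emission) quantified AP-1-driven beta-lactamase in ME-180 cells after 5 h with compound and EC50 EGF; AC50 values were derived for activators and inhibitors.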

[2] = NFAT Signaling Pathway (AID 444; active = well fitted curve in either direction with a large enough effect, not every such curve was filed as active;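 also: carbachol stimulus at about its EC50 of 1 µM final; % is scaled to controls: 0 for no effect and ±100 for the full control effect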); settings: Jurkat NFAT-bla M1, carbachol, beta-lactamase ratio, 5 h; at 17.2 µM (top of the series)
Method in brief: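 Jurkat cells with NFAT-driven β-lactamase reporter and co-expressed M1 receptor, stimulated with carbachol (final 1 uM, ~EC50), compound titration, 5 h at 37 °C. CCF4 loaded 1 h at RT; 460/530 nm ratio gave %activity and AC50.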

[3] = Stat Signaling Pathway (AID 446; active = well fitted curve in either direction with a large enough effect, not every such curve was filed as active;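 also: ME-180 cervical cancer cells given 40 pM IL-6 alongside compound; SIE-controlled beta-lactamase reporter measured as 460/530 nm FRET emission ratio; % is scaled to controls: 0 for no effect and ±100 for the full control effect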); settings: ME-180 (cervical carcinoma) SIE beta-lactamase reporter, IL-6 stimulated, 5 h; at 17.2 µM (top of the series)
Method in brief: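 FRET read-out (405 nm excitation, 460/530 nm emission) of a beta-lactamase reporter under a STAT-inducible element in ME-180 cervical carcinoma cells. Cells with compound receive 40 pM IL-6 for 5 h. Values are normalised to AC90 stimulation and AC90 JAK-inhibitor controls.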

[4] = biological target: Mitogen-activated protein kinase 10 (Mus musculus) (UniProt Q61831); assay: JNK3 AlphaScreen Assay (AID 530; active = well fitted curve in either direction with a large enough effect, not every such curve was filed as active;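 also: kinase came from lysate of stimulated human HepG2 cells; signal reports phosphorylation of biotinylated GST-cJun 1-79 at Ser73 with 10 µM ATP; % is scaled to controls: 0 for no effect and ±100 for the full control effect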)
Method in brief: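 Activity was read by AlphaScreen after JNK3-containing HepG2 lysate (cytokine pre-activated) phosphorylated biotinylated GST-cJun with 10 uM ATP at room temperature. Phospho-Ser73 cJun antibody with Protein-A acceptor beads provided detection.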

[5] = biological target: DNA dC->dU-editing enzyme APOBEC-3G (Homo sapiens) (UniProt Q9HC16); assay: qHTS for inhibitors of Vif-A3G interactions: Validation (AID 588379); also: 0% is about no effect
Chain of DNA dC->dU-editing enzyme APOBEC-3G (Homo sapiens) (Q9HC16 whole entry, looked up): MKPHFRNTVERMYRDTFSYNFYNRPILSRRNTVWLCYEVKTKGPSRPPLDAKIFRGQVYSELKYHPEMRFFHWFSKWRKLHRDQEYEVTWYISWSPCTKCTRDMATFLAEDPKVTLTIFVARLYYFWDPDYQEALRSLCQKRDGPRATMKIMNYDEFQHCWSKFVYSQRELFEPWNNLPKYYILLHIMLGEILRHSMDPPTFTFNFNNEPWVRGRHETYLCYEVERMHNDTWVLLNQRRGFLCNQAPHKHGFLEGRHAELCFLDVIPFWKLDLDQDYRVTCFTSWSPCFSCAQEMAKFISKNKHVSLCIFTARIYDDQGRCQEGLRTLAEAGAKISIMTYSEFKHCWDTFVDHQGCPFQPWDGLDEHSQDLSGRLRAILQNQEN
Method in brief: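 Yellow fluorescence (Ex 488, Em 500-530) of Vif-coexpressing HeLa A3G-eYFP cells, scanned by Acumen cytometer, reports blocked A3G degradation. Cells plated at 700/well overnight at 37 deg C before compound addition, then a further overnight compound incubation at 37 deg C.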

[6] = test system: Zika virus NS2B-NS3 protease; assay: Primary screen GU AMC qHTS for Zika virus inhibitors (AID 1347154);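 also: 0% = no-inhibitor control and -100% = no-enzyme control; nearly all actives have a fitted effect of over 70% in size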
Method in brief: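 Unlinked Zika NS2B hydrophilic domain–NS3 protease complex at 25 nM in 10 mM Tris-HCl pH 8.0, 0.01% Tween 20, with an AMC peptide substrate. Fluorescence change (340/450 nm) over 15 min at room temperature, normalized to controls, fitted to 4-parameter Hill.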

[7] = biological target: Glucocorticoid receptor (Homo sapiens) (UniProt P04150); assay: GR-GFP Redistribution (AID 450;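 active = compounds whose dose series gives a full or clear partial fitted curve of increased nuclear translocation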; also: potency is read from the fitted curve at half-maximal effect); settings: U2OS GR-GFP nuclear translocation, laser cytometry, 2 h
Chain of Glucocorticoid receptor (Homo sapiens) (P04150 whole entry, looked up, the tested form may be a part): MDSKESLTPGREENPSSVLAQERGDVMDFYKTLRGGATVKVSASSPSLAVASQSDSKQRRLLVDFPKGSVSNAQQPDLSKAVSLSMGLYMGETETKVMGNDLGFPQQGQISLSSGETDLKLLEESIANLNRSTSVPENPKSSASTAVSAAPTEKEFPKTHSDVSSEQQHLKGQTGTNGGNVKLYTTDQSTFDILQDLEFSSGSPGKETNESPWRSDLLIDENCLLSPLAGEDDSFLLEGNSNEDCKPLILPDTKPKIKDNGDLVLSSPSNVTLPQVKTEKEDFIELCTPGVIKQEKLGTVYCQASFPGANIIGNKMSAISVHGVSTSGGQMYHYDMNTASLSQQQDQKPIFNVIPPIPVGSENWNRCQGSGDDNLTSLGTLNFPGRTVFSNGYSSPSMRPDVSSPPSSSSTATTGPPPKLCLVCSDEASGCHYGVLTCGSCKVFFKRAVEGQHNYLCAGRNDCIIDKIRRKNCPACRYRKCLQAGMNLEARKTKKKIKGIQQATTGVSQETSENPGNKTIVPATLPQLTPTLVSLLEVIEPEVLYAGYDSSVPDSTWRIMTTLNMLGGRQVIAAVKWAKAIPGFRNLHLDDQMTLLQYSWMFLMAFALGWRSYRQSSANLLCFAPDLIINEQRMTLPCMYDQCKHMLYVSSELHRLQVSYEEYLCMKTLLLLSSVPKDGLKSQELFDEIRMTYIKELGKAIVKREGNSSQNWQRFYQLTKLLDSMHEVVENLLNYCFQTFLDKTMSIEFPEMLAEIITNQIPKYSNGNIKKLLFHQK

[8] = biological target: Glucocorticoid receptor (Homo sapiens) (UniProt P04150); assay: GR-EFC Redistribution (AID 451; calls by dose curve; also: potency is read from the fitted curve at half-maximal effect); settings: CHO-K1 GR-EFC translocation, beta-gal luminescence, 2 h
Method in brief: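 CHO-K1 cells expressing nuclear EA and GR-ED fragments of b-gal; compounds titrated up to 46 uM final, 2 h at 37 C. GR nuclear translocation read as complemented b-gal luminescence after 1 h RT detection.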

[9] = qHTS Assay for Lipid Storage Modulators (AID 1519; calls by dose curve); settings: Drosophila S3 cells, BODIPY lipid droplet/cell ratio, laser cytometry, cells loaded with oleic acid
Method in brief: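 Cells seeded at 5,000 per well were treated with compounds over a concentration series and loaded with oleic acid (400 uM, as added). Lipid droplet fluorescence (488 nm excitation, 500-530 nm channel) was read by laser-scanning cytometry and normalized to 20 uM Triacsin C.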

[10] = biological target: Ubiquitin carboxyl-terminal hydrolase 1 (Homo sapiens) (UniProt O94782); assay: Inhibitors of USP1/UAF1: Pilot qHTS (AID 504865);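 also: rhodamine fluorescence freed from ubiquitin-rhodamine substrate followed over time; top concentration of the series differs between compounds; % is scaled to controls: 0 for no effect and ±100 for the full control effect; nearly all actives have a fitted effect of over 35% in size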
Chain of Ubiquitin carboxyl-terminal hydrolase 1 (Homo sapiens) (O94782 whole entry, looked up): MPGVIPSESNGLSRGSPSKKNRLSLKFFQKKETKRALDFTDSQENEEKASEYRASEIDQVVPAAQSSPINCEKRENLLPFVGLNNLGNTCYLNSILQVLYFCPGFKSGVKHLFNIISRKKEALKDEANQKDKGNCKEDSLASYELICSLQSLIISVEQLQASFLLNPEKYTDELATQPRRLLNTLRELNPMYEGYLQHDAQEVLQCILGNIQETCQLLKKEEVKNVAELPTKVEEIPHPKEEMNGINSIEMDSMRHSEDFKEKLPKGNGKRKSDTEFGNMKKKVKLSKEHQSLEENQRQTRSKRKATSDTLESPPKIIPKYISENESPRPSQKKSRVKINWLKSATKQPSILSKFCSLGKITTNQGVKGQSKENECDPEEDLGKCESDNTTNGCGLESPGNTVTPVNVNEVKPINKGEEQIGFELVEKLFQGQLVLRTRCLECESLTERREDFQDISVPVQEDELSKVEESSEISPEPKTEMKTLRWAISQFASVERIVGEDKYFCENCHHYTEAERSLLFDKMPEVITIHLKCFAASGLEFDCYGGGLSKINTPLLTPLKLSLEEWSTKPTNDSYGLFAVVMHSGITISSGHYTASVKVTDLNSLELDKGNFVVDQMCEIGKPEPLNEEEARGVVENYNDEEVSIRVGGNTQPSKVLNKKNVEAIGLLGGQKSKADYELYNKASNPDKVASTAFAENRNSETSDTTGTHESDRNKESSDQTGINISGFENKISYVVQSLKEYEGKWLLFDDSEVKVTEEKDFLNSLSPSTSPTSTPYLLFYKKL
Method in brief: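 Enzyme-free wells gave the negative control, while test wells held 1nM USP1/UAF1 preincubated with compound for 15 min at room temperature. Ub-Rho at 150nM final started the reaction, and fluorescence at 480/540 nm was recorded kinetically.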

[11] = biological target: Rap guanine nucleotide exchange factor 3 (Homo sapiens) (UniProt O95398); assay: Confirmatory qHTS for antagonist of cAMP-regulated guanine nucleotide exchange factor 3 (EPAC1) (AID 1645880);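 also: plate controls were DMSO only for no effect and full effect of the ATA control for full effect; nearly all actives have a fitted effect of over 55% in size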
Method in brief: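 Released BODIPY-GDP fluoresces less than Rap1-bound BODIPY-GDP; the signal is followed at 480/540 nm at 5-min intervals over 30 min, after 5 min at room temperature. Reactions contain 100 nM EPAC1, 250 nM RAP1B-BODIPY-GDP and 50 uM GDP; results are normalized to ATA and DMSO.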

[12] = biological target: Rap guanine nucleotide exchange factor 3 (Homo sapiens) (UniProt O95398); assay: Confirmatory qHTS for agonist of cAMP-regulated guanine nucleotide exchange factor 3 (EPAC1) (AID 1645881);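 also: EPAC1 catalysed release of BODIPY-GDP from Rap1B seen as fluorescence loss; 100% = effect of cAMP agonist control; nearly all actives have a fitted effect of over 75% in size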
[13] = biological target: Rap guanine nucleotide exchange factor 4 (Homo sapiens) (UniProt Q8WZA2); assay: Confirmatory qHTS for agonist of cAMP-regulated guanine nucleotide exchange factor 4 (EPAC2) (AID 1645884);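 also: nucleotide exchange releases bodipy-GDP from Rap1 and this lowers its fluorescence; % is scaled to controls: 0 for no effect and ±100 for the full control effect; nearly all actives have a fitted effect of over 65% in size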
Chain of Rap guanine nucleotide exchange factor 4 (Homo sapiens) (Q8WZA2 whole entry, looked up): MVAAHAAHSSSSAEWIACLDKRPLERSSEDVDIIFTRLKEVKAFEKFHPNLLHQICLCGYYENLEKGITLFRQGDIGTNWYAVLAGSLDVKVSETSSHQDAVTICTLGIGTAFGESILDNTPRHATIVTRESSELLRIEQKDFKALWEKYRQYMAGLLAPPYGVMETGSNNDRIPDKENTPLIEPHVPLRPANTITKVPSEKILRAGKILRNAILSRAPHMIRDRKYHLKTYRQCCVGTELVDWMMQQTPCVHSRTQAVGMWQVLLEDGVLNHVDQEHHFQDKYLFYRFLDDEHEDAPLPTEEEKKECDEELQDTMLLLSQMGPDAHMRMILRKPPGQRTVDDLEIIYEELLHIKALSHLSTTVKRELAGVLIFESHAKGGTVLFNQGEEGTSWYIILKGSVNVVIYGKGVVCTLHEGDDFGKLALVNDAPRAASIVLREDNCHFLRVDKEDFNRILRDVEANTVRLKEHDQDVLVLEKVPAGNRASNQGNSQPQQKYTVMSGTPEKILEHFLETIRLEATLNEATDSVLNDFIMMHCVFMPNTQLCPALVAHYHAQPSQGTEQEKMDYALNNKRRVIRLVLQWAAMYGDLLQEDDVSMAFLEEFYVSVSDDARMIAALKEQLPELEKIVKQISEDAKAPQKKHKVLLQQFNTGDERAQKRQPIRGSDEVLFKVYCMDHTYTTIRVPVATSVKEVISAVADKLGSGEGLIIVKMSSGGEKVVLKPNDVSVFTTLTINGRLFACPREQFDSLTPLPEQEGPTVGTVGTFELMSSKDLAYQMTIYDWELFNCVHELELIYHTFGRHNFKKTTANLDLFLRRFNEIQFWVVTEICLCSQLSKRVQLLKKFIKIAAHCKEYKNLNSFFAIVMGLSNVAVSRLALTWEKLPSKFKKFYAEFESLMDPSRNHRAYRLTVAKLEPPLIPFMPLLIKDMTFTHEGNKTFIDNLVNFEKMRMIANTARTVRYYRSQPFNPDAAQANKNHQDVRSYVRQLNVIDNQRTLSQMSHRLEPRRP

[14] = biological target: Rap guanine nucleotide exchange factor 4 (Homo sapiens) (UniProt Q8WZA2); assay: Confirmatory qHTS for antagonist of cAMP-regulated guanine nucleotide exchange factor 4 (EPAC2) (AID 1645885); also: % is scaled to controls: 0 for no effect and ±100 for the full control effect; nearly all actives have a fitted effect of over 25% in size
[15] = biological target: Cytochrome P450 2D6 (Homo sapiens) (UniProt P10635); assay: qHTS Assay for Inhibitors and Substrates of Cytochrome P450 2D6 (AID 891); also: potency is read from the fitted curve at half-maximal effect; nearly all actives have a fitted effect of over 60% in size
Method in brief: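 Luminescent read-out of luciferin formed by 5 nM human CYP2D6 demethylating 30 uM Luciferin-ME EGE (Km level) over 60 min at room temperature after NADPH regeneration addition. Data normalized to full inhibition by 1.43 uM quinidine.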

[16] = biological target: Cytochrome P450 3A4 (Homo sapiens) (UniProt P08684); assay: qHTS Assay for Inhibitors and Substrates of Cytochrome P450 3A4 (AID 884); also: nearly all actives have a fitted effect of over 50% in size; also: potency is read from the fitted curve at half-maximal effect
Chain of Cytochrome P450 3A4 (Homo sapiens) (P08684 whole entry, looked up): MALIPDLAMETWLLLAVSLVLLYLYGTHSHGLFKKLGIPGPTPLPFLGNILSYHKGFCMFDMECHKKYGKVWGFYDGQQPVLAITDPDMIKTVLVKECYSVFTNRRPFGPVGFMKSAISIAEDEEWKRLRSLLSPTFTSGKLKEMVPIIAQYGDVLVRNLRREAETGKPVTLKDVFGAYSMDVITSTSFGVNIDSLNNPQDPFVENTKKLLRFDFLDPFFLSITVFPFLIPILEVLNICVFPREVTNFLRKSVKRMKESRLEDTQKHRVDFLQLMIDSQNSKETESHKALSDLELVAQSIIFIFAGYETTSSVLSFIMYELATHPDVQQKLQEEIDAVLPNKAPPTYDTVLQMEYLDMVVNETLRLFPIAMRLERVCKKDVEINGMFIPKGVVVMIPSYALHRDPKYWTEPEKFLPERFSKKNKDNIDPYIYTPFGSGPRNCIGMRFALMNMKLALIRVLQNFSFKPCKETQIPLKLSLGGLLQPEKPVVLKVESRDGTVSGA
Method in brief: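 Luminescent readout of luciferin produced by CYP3A4 (20 nM) dealkylation of Luciferin-PPXE, 25 uM (its KM). NADPH-driven reaction ran 60 min at RT after 10 min compound preincubation; data scaled to 57 uM ketoconazole as 100% inhibition.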

[17] = biological target: Cytochrome P450 1A2 (Homo sapiens) (UniProt P05177); assay: p450-cyp1a2 (AID 410; calls by dose curve;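 also: -100% = full effect of reference inhibitor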)
Chain of Cytochrome P450 1A2 (Homo sapiens) (P05177 whole entry, looked up): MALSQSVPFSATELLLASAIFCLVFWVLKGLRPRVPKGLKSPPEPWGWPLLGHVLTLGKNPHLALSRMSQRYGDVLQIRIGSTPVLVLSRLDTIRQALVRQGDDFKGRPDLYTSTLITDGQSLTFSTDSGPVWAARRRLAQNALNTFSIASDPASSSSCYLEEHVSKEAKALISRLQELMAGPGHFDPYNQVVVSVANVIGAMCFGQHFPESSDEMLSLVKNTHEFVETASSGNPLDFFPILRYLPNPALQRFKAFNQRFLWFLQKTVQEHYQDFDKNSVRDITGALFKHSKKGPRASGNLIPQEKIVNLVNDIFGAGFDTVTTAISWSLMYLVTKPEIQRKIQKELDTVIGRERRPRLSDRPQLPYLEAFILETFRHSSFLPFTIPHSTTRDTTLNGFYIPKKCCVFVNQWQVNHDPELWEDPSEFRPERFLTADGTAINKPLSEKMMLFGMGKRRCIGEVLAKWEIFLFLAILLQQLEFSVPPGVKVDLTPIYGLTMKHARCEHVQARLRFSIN
Method in brief: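 O-Demethylation of luciferin 6' methyl ether by human CYP1A2 is monitored as luciferase luminescence. Substrate sits at Km (100uM); enzyme is 20nM. Values are scaled to 57 uM furafylline as maximal inhibition.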

[18] = biological target: 3',5'-cyclic-AMP phosphodiesterase 4B (Homo sapiens) (UniProt Q07343); assay: qHTS Assay for Inhibitors of PDE-IV (AID 607; active = well fitted activation curve with a large enough effect in the main read-out, with a control signal flat, not every such curve was filed as active; also: % of control where 0% means no effect)
Chain of 3',5'-cyclic-AMP phosphodiesterase 4B (Homo sapiens) (Q07343 whole entry, looked up): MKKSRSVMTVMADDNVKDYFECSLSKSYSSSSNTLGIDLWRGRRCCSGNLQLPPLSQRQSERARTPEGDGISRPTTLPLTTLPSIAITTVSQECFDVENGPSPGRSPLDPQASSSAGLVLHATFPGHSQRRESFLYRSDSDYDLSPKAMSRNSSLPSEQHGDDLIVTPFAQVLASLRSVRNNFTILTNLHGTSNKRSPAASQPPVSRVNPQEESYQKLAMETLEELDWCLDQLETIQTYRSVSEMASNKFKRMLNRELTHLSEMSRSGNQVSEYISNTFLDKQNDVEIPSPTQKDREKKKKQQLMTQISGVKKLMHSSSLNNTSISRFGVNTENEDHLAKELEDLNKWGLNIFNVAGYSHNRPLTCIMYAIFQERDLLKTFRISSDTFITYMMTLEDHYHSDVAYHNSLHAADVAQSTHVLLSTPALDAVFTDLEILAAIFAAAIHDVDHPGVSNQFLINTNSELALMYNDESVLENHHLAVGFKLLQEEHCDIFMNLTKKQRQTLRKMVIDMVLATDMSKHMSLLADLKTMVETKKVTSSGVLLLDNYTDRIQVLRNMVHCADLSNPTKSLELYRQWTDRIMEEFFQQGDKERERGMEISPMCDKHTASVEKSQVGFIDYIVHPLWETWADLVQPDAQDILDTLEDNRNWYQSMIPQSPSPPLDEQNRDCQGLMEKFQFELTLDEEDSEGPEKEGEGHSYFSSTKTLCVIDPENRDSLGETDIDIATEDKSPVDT
Method in brief: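 Cell-based read-out of cAMP via a modified cyclic nucleotide-gated channel and membrane potential dye (535/590 nm) in HEK293 cells expressing PDE4 endogenously. Compounds tested up to 22.9 uM final; 100 uM RO 20-1724 reference.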

[19] = biological target: Cytochrome P450 3A4 (Homo sapiens) (UniProt P08684); assay: qHTS Assay for Activators of Cytochrome P450 3A4 (AID 885); also: nearly all actives have a fitted effect of over 65% in size
Method in brief: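 Luminescent readout of luciferin formed from 25 uM Luciferin-PPXE (KM level) by 20 nM CYP3A4 in 200 mM KPO4, with 60 min NADPH-driven reaction at room temperature after 10 min compound exposure. Ketoconazole (57 uM) defined 100% inhibition.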

CC(C)[N+]1(C)[C@@H]2CC[C@H]1CC(OC(=O)[C@@H](CO)c1ccccc1)C2 (stereo partly specified)
inactive: activity change, negative = inhibition [1] -0.347% | activity, negative = inhibition [3] 2.01% | Potency [4] | Potency [5] | Potency [6]
active: activity change, negative = inhibition [2] -41.7%

N[C@H]1CCN(O)C1=O
-12.7%: max response ([9]; measured here: lipid channel max response)
-8.46%: max response ([9]; measured here: cell count channel max response)
inactive: Potency [7] > 46 µM | Potency [8] > 46 µM | Potency [4] | activity change, negative = inhibition ([9]; at 57.5 µM (top of the series)) -6.49% | Potency [10] | Potency [5] | Potency [6]

CN1[C@@H]2CC(OC(=O)[C@H](CO)c3ccccc3)C[C@@H]1[C@H]1O[C@H]12 (stereo partly specified)
inactive: Potency [5] | Potency [6] | Potency [11] | outcome [12] | outcome [13] | Potency [14]

CNc1ncnc2c1ncn2[C@H]1C[C@H](OP(=O)(O)O)[C@H](COP(=O)(O)O)O1
active: Potency [15] 5.01 µM
inactive: Potency [7] > 46 µM | Potency [8] > 46 µM | Potency [4] | Potency [10] | Potency [5] | Potency [6]

O=C(c1ccc(F)cc1)C1CCN(CCCCc2ccccc2)CC1
inactive: Potency [7] > 46 µM | Potency [8] > 46 µM | Potency [4] | Potency [16] | Potency [10] | Potency [5] | Potency [6]

C[N+](C)(C)CCCCCNCC12CC3CC(CC(C3)C1)C2
inactive: Potency [17] | Potency [8] > 46 µM | Potency [4] | Potency [18] | Potency [10] | Potency [5] | Potency [6]

COc1ccc([N+](=O)[O-])c2c1CCN2C(=O)CC[C@H](N)C(=O)O
inactive: Potency [8] > 46 µM | Potency [4] | Potency [18] | Potency [5] | Potency [6]
active: Potency [7] 4.81 µM

O=C1c2ccccc2C(Cc2ccnc(F)c2)(Cc2ccnc(F)c2)c2ccccc21
active: Potency [16] 15.8 µM
inactive: Potency [19] | Potency [6]

From PubChem BioAssay (NCATS)
